The campaign covered roughly 310,000 compounds. About 14,000 (4.5%) showed an effect of 50% or more. Effects have a minus sign here. The full list was thinned out, with strong results kept by preference.
Each compound was assayed against human ether-à-go-go-related gene (hERG) potassium channel (human, UniProt Q12809) (assay: primary screen, population patch clamp on CHO cells stably expressing hERG; higher = less effect of the substance).
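Further: peak tail current of the secondary pulse compared with the same well before compound.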

Chain of human ether-à-go-go-related gene (hERG) potassium channel (Q12809 whole entry, looked up): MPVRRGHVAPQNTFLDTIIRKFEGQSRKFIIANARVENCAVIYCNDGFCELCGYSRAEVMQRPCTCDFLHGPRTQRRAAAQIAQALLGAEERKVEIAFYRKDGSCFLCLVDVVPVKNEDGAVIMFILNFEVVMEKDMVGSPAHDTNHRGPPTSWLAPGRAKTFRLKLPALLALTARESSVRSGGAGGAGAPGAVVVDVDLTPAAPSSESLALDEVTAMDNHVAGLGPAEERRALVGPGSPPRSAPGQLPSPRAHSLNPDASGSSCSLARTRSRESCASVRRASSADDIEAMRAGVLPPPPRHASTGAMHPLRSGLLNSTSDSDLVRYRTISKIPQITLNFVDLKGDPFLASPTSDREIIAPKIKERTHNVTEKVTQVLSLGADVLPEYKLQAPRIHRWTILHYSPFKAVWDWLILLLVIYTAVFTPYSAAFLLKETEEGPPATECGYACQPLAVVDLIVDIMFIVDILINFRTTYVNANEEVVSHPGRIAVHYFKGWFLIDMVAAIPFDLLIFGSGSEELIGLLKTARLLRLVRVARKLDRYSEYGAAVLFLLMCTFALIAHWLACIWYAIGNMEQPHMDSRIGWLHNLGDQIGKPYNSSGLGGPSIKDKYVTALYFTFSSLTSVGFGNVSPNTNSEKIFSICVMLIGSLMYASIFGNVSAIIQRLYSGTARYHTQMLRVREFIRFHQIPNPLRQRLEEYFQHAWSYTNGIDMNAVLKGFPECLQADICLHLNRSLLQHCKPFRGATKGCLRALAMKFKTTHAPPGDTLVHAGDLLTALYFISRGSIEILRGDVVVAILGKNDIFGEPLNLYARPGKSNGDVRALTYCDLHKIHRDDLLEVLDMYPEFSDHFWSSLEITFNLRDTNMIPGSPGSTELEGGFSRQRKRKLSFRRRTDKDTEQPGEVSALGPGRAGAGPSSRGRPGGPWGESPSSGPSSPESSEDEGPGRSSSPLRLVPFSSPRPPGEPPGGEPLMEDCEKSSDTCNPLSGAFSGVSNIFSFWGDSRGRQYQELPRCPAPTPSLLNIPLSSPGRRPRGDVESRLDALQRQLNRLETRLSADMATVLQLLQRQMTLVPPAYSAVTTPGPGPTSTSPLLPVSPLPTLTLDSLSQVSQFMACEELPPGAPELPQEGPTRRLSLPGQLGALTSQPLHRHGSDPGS

First: COC(=O)c1cccc(NS(C)(=O)=O)c1
Second: CS(=O)(=O)Nc1cccc(C(=O)OCCCOc2ccc(F)cc2)c1
The “hERG current change (%, negative = inhibition) at 10uM” value of the first is higher: 12.9% for the first, -54.5% for the second.

Compared with `CC(=O)Nc1cccc(C(=O)OCCCOc2ccc(F)cc2)c1`, `COc1ccc(OCCNS(=O)(=O)Cc2ccccc2)cc1` is lower in “hERG current change (%, negative = inhibition) at 10uM” value: 18.8% for the first, 0.161% for the second.

First: CC(C)CNC(=O)NC(=O)COC(=O)c1cc(F)cc(F)c1
Second: COc1ccc(C)cc1NC(=O)C(=O)NNC(=O)c1ccco1
The “hERG current change (%, negative = inhibition) at 10uM” value of the first is lower: -4.56% for the first, 17.6% for the second.

Compared with `Cc1c(CC(=O)O)c(=O)oc2c(C)c(OCc3c(F)cccc3Cl)ccc12`, `Cc1sc2ncnc(OCC(=O)N3CCN(S(=O)(=O)c4ccccc4)CC3)c2c1C` is lower in “hERG current change (%, negative = inhibition) at 10uM” value: 5.53% for the first, -2.31% for the second.

Compared with `CCOc1ccccc1NC(=O)C(NCC1CCCCC1)c1ccccc1` (stereo not shown), `CCOc1ccccc1NC(=O)C(OC(=O)C1CC1)c1ccccc1` (stereo not shown) is lower in “hERG current change (%, negative = inhibition) at 10uM” value: 16.9% for the first, -10.3% for the second.

Compared with `CCOc1ccccc1NC(=O)C(NCC1(N2CCCCC2)CCCCC1)c1ccccc1.O=C(O)C(=O)O` (stereo not shown), `CCOc1ccccc1NC(=O)C(NCCN(C)C)c1ccccc1.O=C(O)C(=O)O` (stereo not shown) is lower in “hERG current change (%, negative = inhibition) at 10uM” value: -70.9% for the first, -76.4% for the second.

Going from `CCOc1ccccc1NC(=O)C(Sc1ccccc1)c1ccccc1` (stereo not shown) to `CCOc1ccccc1NC(=O)C(NCCc1ccc(OC)cc1)c1ccccc1` (stereo not shown), the “hERG current change (%, negative = inhibition) at 10uM” value falls from 9.32% to -4.48%.

Going from `COc1cccc(C(=O)N2CCC3(CC2)OCCO3)c1` to `Cc1cccc(NC(=O)c2ccc(S(=O)(=O)N3CCOCC3)cc2)n1`, the “hERG current change (%, negative = inhibition) at 10uM” value falls from 20.3% to 19.5%.

Compared with `COCCSc1ccccc1C(=O)N1CCc2ccccc21`, `O=C(COc1ccccc1)N1CCN(c2ccccc2)CC1` is lower in “hERG current change (%, negative = inhibition) at 10uM” value: 15.1% for the first, -3.1% for the second.

Compared with `CC(C)(C)c1ccc(OCCC(=O)Nc2cccc(S(=O)(=O)N3CCCCC3)c2)cc1`, `O=C(c1cc(C2CC2)nn1-c1ccccc1)N1CCN(S(=O)(=O)c2cccc(F)c2)CC1` is lower in “hERG current change (%, negative = inhibition) at 10uM” value: 16.4% for the first, -28.1% for the second.

First: Cc1nc(N2CCN(C(=O)COc3ccccc3)CC2)c2c(C)c(C)sc2n1.Cl
Second: CCC(=O)N1CCN(c2nc(C)nc3sc(C)c(C)c23)CC1
The “hERG current change (%, negative = inhibition) at 10uM” value of the first is lower: -69.3% for the first, -62% for the second.

Going from `Cc1nc(N2CCN(S(=O)(=O)c3ccc(Br)cc3)CC2)c2c(C)c(C)sc2n1` to `Cc1nc(N2CCN(C(=O)CCC(=O)O)CC2)c2c(C)c(C)sc2n1`, the “hERG current change (%, negative = inhibition) at 10uM” value rises from -10.7% to -1.2%.

`O=[N+]([O-])c1ccc(Cl)c(S(=O)(=O)/N=C(/c2ccccc2)N2CCOCC2)c1` was tested, and the “hERG current change (%, negative = inhibition) at 10uM” value was 3.91%.

— PMC4336329 (PLoS ONE, 2015)
